Measurements taken from PubChem BioAssay (EPA / NIEHS).
Records with an inconclusive call do not appear. The source made the active and inactive calls. The calls were made as follows, unless noted: active = hit-call score of the fitted dose curve at least 0.9, where 1 is the maximum; inconclusive = response in the unintended direction; inactive = score below 0.9.

How the values were obtained:
[1] = target: rat CYP2A1, Cyp2a1 (gene 24894) (UniProt P11711); test: NVS_ADME_rCYP2A1: NovaScreen (NVS) CYP450-related Enzyme Activity (ADME) Assay for rat CYP2A1 (AID 2283114; active = hit-call score of the fitted dose curve at least 0.9, where 1 is the maximum; inactive = score below 0.9)
How it was run: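 Recombinant rat CYP2A1, cell-free, fluorogenic substrate turnover read by fluorescence intensity 0.75 h after dosing. Primary screen at 10 uM in duplicate; actives rerun as concentration-response up to 20 uM; loss of signal versus acetonitrile control.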

[2] = target: human Beta-secretase (BACE), BACE1 (gene 23621) (UniProt P56817); test: NVS_ENZ_hBACE: NovaScreen (NVS) Enzymatic Assay for human Beta-secretase (BACE) (AID 2283140);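 also: hits are inhibitors that reduce fluorescent substrate signal versus DMSO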
How it was run: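 Cell-free assay of recombinant Sf9-expressed human BACE with fluorescent substrate, read by fluorescence intensity after 1 h. Primary screen in duplicate at 25 uM; actives then run in concentration series; loss of signal relative to DMSO.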

[3] = target: human Matrix Metalloproteinase-9 (MMP9), MMP9 (gene 4318) (UniProt P14780); test: NVS_ENZ_hMMP9: NovaScreen (NVS) Enzymatic Assay for human Matrix Metalloproteinase-9 (MMP9) (AID 2283190);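 also: cell-free recombinant MMP9 protease activity read by fluorescent substrate signal; active means inhibition seen as loss of fluorescence signal versus DMSO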
How it was run: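 Cell-free fluorescence-intensity enzyme activity assay using extracted protein, read 1 h after dosing. Loss of signal versus DMSO baseline indicates inhibition; primary screen in duplicate at 25 uM, actives followed up in concentration series.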

[4] = target: Cytochrome P450 2C19 (Homo sapiens) (UniProt P33261); test: NVS_ADME_hCYP2C19: NovaScreen (NVS) CYP450-related Enzyme Activity (ADME) Assay for human CYP2C19 (AID 2283113);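 also: potency for inhibition seen as loss of fluorescent signal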
How it was run: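 Biochemical CYP2C19 inhibition screen: insect-cell recombinant protein plus fluorescent substrate, 1 h, fluorescence intensity. Acetonitrile defined baseline activity. Single 10 uM concentration in duplicate, with concentration-response follow-up for actives.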

[5] = target: human Esterase Plasma (ES), BCHE (gene 590) (UniProt P06276); test: NVS_ENZ_hES: NovaScreen (NVS) Enzymatic Assay for human Esterase Plasma (ES) (AID 2283157)
How it was run: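 Chemicals were added to plasma-extracted human enzyme in a cell-free format, and activity was read colorimetrically after 0.25 hour. Activity loss was referenced to DMSO; concentration-response top dose was 50 uM.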

[6] = target: human Phosphoinositide 3-kinase alpha (PI3Ka), PIK3CA (gene 5290) (UniProt P42336); test: NVS_ENZ_hPI3Ka: NovaScreen (NVS) Enzymatic Assay for human Phosphoinositide 3-kinase alpha (PI3Ka) (AID 2283196)
How it was run: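 Enzyme activity as fluorescence after mobility-shift separation of substrate and product, 1 h reaction, recombinant human PI3Kα; concentration-response to 50 uM max for chemicals passing a 25 uM duplicate screen.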

[7] = target: human Caspase 5 (CASP5), CASP5 (gene 838) (UniProt P51878); test: NVS_ENZ_hCASP5: NovaScreen (NVS) Enzymatic Assay for human Caspase 5 (CASP5) (AID 2283137)
How it was run: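 Recombinant human caspase 5 expressed in E. coli, fluorogenic substrate, fluorescence read 2 h after dosing. Single-point 25 uM duplicate screen, then concentration-response to maximum 50 uM for actives; DMSO baseline.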

[8] = target: human Ephrin type-A Receptor 1 (EphA1), EPHA1 (gene 2041) (UniProt P21709); test: NVS_ENZ_hEphA1: NovaScreen (NVS) Enzymatic Assay for human Ephrin type-A Receptor 1 (EphA1) (AID 2283158);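 also: activity is signal loss versus DMSO meaning EphA1 kinase inhibition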
How it was run: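 Here the EphA1 protein is recombinant and the substrate fluorescent, with electrophoretic separation before fluorescence detection at 1 hour. Signal loss against DMSO defines activity; plate controls included; follow-up concentration series reach 50 uM.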

[9] = target: human Phosphodiesterase 10 (PDE10), PDE10A (gene 10846) (UniProt Q9Y233); test: NVS_ENZ_hPDE10: NovaScreen (NVS) Enzymatic Assay for human Phosphodiesterase 10 (PDE10) (AID 2283195)
How it was run: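 PDE10A, cell-free; 1 h incubation; fluorescence intensity + electrophoretic mobility shift separating substrate/product; DMSO = baseline; 25 uM duplicate primary, CRC up to 50 uM.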

[10] = target: human Phosphodiesterase 5 (PDE5), PDE5A (gene 8654) (UniProt O76074); test: NVS_ENZ_hPDE5: NovaScreen (NVS) Enzymatic Assay for human Phosphodiesterase 5 (PDE5) (AID 2283194)
How it was run: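 Recombinant human PDE5 with specific substrate, read 1 h after dosing by fluorescence with electrophoretic mobility-shift separation of substrate and product. Initial single-concentration duplicate screen at 25 uM, actives followed in concentration series; loss of activity versus DMSO.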

[11] = target: sheep Cyclooxygenase-1 (Cox1), PTGS1 (gene 443551) (UniProt P05979); test: NVS_ENZ_oCOX1: NovaScreen (NVS) Enzymatic Assay for sheep Cyclooxygenase-1 (Cox1) (AID 2283239);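 also: actives reduce cyclooxygenase activity so potencies are for inhibitors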
How it was run: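 Tested in duplicate at 25 uM, then in concentration series if active, against seminal vesicle extract from sheep. Enzyme activity was measured colorimetrically at 0.66 hour and normalised to DMSO.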

[12] = target: Mitogen-activated protein kinase 3 (Homo sapiens) (UniProt P27361); test: NVS_ENZ_hMAPK3: NovaScreen (NVS) Enzymatic Assay for human Mitogen-Activated Protein Kinase 3 (MAPK 3) (AID 2283177)
How it was run: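 Cell-free enzymatic assay with recombinant protein and specific substrate; fluorescence and electrophoretic mobility shift read-out 1 h after dosing. Primary screen duplicate at 25 uM; actives then run in concentration-response up to 50 uM, loss of signal versus DMSO.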

[13] = target: human Vascular Endothelial Growth Factor Receptor 1 (VEGFR1), FLT1 (gene 2321) (UniProt P17948); test: NVS_ENZ_hVEGFR1: NovaScreen (NVS) Enzymatic Assay for human Vascular Endothelial Growth Factor Receptor 1 (VEGFR1) (AID 2283226)
How it was run: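 Cell-free assay of recombinant human VEGFR1 kinase with substrate, measured 1 h after dosing; fluorescence with electrophoretic mobility-shift separation of substrate and product, referenced to DMSO; primary screen at 25 uM in duplicate, actives then run in concentration series.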

[14] = target: human Vascular Endothelial Growth Factor Receptor 3 (VEGFR3), FLT4 (gene 2324) (UniProt P35916); test: NVS_ENZ_hVEGFR3: NovaScreen (NVS) Enzymatic Assay for human Vascular Endothelial Growth Factor Receptor 3 (VEGFR3) (AID 2283229)
How it was run: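 Cell-free recombinant VEGFR3 kinase reaction with fluorescent substrate, read 1 h after dosing by electrophoretic mobility shift separation of substrate and product. Single-concentration duplicate screen at 25 uM, then concentration-response up to 50 uM; loss of activity versus DMSO.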

[15] = target: human Vascular Endothelial Growth Factor Receptor 2 (VEGFR2), KDR (gene 3791) (UniProt P35968); test: NVS_ENZ_hVEGFR2: NovaScreen (NVS) Enzymatic Assay for human Vascular Endothelial Growth Factor Receptor 2 (VEGFR2) (AID 2283230)
How it was run: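 Cell-free recombinant VEGFR2 kinase, fluorescent substrate with electrophoretic mobility-shift separation; read 1 h after dosing. Screened at 25 uM in duplicate, hits to concentration-response up to 50 uM; loss-of-signal versus DMSO.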

Sequence of human Ephrin type-A Receptor 1 (EphA1), EPHA1 (gene 2041) (P21709 whole entry, looked up): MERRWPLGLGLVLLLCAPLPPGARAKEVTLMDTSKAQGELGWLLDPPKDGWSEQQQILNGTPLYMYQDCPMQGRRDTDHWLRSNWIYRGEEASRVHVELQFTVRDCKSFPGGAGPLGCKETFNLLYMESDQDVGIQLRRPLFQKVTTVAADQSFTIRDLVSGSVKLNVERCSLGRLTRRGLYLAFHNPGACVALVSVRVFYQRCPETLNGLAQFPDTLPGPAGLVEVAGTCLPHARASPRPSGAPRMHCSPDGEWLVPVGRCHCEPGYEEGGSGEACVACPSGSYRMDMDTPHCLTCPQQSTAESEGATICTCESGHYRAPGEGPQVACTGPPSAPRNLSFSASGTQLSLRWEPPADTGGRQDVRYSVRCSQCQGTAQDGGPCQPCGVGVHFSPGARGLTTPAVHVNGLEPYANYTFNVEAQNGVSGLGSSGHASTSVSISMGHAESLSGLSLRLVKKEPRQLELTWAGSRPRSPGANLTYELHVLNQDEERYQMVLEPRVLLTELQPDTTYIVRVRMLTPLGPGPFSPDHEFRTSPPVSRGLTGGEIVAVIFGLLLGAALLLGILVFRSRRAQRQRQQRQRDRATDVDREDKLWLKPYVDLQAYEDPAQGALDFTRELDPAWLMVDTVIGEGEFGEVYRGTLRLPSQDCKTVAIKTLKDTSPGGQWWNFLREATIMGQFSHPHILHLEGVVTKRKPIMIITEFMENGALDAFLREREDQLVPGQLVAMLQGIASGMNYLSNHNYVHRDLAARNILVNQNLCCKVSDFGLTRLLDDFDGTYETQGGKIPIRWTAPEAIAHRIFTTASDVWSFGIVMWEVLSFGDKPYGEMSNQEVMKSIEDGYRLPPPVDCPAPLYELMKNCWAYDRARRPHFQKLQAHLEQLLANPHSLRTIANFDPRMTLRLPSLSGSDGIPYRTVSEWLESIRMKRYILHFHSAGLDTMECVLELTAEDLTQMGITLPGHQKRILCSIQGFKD
Sequence of human Phosphoinositide 3-kinase alpha (PI3Ka), PIK3CA (gene 5290) (P42336 whole entry, looked up): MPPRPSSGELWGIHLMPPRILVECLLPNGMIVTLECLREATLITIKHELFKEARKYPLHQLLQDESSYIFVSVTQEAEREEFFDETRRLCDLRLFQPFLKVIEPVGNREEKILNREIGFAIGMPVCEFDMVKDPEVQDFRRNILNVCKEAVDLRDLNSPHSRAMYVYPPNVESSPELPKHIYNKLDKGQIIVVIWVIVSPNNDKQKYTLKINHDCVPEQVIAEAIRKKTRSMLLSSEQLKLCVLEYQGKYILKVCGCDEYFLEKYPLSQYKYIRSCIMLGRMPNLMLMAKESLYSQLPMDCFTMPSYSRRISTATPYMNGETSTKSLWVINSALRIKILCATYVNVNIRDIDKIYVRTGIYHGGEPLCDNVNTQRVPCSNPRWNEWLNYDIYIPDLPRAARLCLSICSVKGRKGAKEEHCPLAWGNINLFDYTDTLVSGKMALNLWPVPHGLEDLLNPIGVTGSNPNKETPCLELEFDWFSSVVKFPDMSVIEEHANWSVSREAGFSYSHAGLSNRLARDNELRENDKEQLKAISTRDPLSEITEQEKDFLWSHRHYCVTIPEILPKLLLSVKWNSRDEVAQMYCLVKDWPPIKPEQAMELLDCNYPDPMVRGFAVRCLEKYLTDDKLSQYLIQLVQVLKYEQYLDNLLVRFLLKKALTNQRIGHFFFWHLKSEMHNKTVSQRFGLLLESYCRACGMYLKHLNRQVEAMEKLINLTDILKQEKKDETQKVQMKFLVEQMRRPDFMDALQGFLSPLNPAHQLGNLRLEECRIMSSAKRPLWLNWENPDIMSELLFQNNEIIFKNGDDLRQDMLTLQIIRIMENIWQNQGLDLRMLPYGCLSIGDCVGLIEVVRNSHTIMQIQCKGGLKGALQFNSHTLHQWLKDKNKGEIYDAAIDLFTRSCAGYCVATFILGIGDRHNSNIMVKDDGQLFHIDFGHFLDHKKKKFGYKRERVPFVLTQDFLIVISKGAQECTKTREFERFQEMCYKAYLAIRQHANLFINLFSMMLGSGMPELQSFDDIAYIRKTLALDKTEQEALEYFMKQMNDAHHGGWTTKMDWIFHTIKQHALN
Sequence of sheep Cyclooxygenase-1 (Cox1), PTGS1 (gene 443551) (P05979 whole entry, looked up): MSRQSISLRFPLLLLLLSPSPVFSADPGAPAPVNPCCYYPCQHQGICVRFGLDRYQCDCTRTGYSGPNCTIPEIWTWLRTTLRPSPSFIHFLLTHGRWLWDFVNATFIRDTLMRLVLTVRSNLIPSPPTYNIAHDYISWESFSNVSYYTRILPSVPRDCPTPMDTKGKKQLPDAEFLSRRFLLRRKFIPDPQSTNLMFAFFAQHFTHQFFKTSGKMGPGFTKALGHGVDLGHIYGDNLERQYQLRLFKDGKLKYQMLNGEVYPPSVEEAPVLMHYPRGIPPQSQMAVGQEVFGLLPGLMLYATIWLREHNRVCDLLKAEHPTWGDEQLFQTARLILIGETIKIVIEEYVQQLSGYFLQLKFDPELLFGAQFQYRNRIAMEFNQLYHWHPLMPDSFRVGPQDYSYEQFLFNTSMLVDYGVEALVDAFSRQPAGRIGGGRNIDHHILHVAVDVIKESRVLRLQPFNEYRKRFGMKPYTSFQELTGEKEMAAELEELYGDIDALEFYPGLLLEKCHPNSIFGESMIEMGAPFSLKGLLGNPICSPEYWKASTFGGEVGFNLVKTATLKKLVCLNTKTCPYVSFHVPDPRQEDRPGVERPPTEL
Sequence of human Phosphodiesterase 10 (PDE10), PDE10A (gene 10846) (Q9Y233 whole entry, looked up): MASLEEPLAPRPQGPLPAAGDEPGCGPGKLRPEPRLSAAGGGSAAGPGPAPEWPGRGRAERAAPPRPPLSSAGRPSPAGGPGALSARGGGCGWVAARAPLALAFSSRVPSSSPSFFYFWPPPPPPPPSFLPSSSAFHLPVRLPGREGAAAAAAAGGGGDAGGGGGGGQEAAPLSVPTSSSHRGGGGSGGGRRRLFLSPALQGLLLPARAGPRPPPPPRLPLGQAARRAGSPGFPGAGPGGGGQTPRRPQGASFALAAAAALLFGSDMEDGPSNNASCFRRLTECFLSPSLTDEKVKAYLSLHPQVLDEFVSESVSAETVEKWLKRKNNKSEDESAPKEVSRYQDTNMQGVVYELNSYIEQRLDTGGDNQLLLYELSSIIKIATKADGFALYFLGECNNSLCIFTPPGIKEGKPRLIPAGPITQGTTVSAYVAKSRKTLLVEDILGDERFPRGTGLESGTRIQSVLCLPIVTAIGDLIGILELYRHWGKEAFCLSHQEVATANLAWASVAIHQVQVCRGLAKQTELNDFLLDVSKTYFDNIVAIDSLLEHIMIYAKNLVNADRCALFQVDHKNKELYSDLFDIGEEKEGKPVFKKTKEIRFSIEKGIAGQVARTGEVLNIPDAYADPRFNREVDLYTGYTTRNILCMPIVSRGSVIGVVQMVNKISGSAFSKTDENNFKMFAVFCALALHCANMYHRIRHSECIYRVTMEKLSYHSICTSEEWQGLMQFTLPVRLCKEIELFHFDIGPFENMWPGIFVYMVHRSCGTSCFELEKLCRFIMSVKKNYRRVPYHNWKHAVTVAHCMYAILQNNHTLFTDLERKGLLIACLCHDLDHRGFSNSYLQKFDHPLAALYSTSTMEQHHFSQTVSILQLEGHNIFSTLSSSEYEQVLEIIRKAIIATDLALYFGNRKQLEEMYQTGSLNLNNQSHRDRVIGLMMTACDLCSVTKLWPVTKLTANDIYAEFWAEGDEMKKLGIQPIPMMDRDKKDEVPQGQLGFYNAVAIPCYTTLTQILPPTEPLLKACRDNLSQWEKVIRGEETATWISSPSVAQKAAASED
Sequence of human Matrix Metalloproteinase-9 (MMP9), MMP9 (gene 4318) (P14780 whole entry, looked up): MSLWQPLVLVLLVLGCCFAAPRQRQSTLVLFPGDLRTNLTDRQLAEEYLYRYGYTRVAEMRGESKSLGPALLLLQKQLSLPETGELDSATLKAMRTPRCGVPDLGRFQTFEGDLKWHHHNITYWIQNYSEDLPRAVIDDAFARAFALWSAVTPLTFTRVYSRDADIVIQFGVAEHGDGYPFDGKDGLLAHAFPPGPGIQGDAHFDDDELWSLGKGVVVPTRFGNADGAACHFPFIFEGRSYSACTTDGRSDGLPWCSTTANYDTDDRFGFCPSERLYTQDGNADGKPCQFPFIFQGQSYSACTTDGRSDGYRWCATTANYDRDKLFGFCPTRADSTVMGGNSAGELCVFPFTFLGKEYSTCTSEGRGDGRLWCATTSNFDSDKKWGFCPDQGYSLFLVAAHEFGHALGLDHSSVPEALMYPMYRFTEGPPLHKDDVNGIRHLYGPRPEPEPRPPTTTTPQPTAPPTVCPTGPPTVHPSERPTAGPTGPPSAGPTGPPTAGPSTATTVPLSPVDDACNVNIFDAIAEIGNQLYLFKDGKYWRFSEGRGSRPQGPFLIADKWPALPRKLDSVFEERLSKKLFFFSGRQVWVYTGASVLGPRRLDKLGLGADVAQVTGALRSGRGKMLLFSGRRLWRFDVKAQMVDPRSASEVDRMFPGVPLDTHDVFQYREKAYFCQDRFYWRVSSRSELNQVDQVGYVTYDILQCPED
Sequence of human Beta-secretase (BACE), BACE1 (gene 23621) (P56817 whole entry, looked up): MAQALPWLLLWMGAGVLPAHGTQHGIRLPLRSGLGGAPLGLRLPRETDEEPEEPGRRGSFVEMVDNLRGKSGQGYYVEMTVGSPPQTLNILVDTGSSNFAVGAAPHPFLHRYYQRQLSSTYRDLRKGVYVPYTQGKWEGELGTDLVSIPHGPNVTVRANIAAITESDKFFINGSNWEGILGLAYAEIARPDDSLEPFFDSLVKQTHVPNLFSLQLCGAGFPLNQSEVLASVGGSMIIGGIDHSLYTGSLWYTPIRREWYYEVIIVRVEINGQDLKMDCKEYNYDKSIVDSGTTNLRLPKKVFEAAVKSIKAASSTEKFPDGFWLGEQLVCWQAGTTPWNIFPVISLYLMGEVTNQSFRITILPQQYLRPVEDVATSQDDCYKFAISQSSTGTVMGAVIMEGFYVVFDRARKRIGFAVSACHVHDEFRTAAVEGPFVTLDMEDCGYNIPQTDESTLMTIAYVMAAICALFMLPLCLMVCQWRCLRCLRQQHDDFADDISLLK

## C=Cc1ccc(C)cc1
[1]
  outcome: inactive

## COC(C)(C)CCO
[2]
  outcome: inactive

## CCOCCOCCOCC
[2]
  outcome: inactive
[3]
  AC50: 15.4 µM (active)

## Cc1cc(CCC(=O)OCCOCCOCCOC(=O)CCc2cc(C)c(O)c(C(C)(C)C)c2)cc(C(C)(C)C)c1O
[4]
  AC50: 2.45 µM (active)

## CC(C)(C)CC(C)(C)c1ccc(OCCOCC[N+](C)(C)Cc2ccccc2)cc1
[5]
  AC50: 0.791 µM (active)
[6]
  AC50: 9.05 µM (active)

## CSCCC=O
[4]
  AC50: 0.29 µM (active)
[3]
  AC50: 0.684 µM (active)

## c1ccc(Oc2ccccc2)cc1
[7]
  outcome: inactive
[3]
  outcome: inactive

## CCN(CC)C(=O)N(CC)CC
[8]
  AC50: 25 µM (active)

## C=C(C#N)C(=O)OCC
[3]
  AC50: 8.63 µM (active)

## C=CC(=O)OCCCC
[8]
  outcome: inactive
[9]
  AC50: 10.2 µM (active)
[6]
  AC50: 0.00235 µM (active)

## OCCCCC(O)CO (centres undefined)
[8]
  AC50: 5.49 µM (active)
[9]
  AC50: 40.4 µM (active)
[6]
  AC50: 0.803 µM (active)

## CS(=O)(=O)c1ccc(C2=C(c3ccccc3)C(=O)OC2)cc1
[9]
  outcome: inactive

## CC(=O)CC(=O)Nc1ccccc1
[6]
  outcome: inactive

## O=[N+]([O-])c1ccc(O)cc1C(F)(F)F
[10]
  outcome: inactive
[11]
  outcome: inactive

## [O-]n1ccccc1=S.[O-]n1ccccc1=S.[Zn+2]
[12]
  outcome: inactive
[13]
  outcome: inactive
[14]
  outcome: inactive
[15]
  outcome: inactive
[11]
  AC50: 5.57 µM (active)

## COc1cccc(OC)c1O
[9]
  outcome: inactive

## O=[N+]([O-])c1cccc(Cl)c1
[9]
  AC50: 25 µM (active)
[13]
  outcome: inactive

## COc1ccc(OC)c(N=Nc2c(O)ccc3ccccc23)c1
[9]
  AC50: 42.3 µM (active)

## CCOC(=O)[C@@H](C)Oc1ccc(Oc2nc3ccc(Cl)cc3o2)cc1
[14]
  outcome: inactive
[11]
  outcome: inactive

## c1ccc(CCc2ccccc2)cc1
[11]
  outcome: inactive

## CCOc1ccc(NC(=O)CC(C)=O)cc1
[8]
  outcome: inactive
[6]
  outcome: inactive

## O=CN1CCOCC1
[9]
  outcome: inactive
[6]
  outcome: inactive

## Cc1ncc([N+](=O)[O-])n1CCO
[8]
  AC50: 11.7 µM (active)
[9]
  outcome: inactive

## CCC1CCCCC1
[9]
  outcome: inactive

## O=C1OC(=O)c2c(Br)c(Br)c(Br)c(Br)c21
[9]
  outcome: inactive

## CC(C)Nc1nc(N)nc(Cl)n1
[9]
  outcome: inactive

## COC(C)(C)CC(C)=O
[6]
  outcome: inactive

## C=CCCCCCCCCCC
[3]
  outcome: inactive

## CC(=O)Nc1ccc(C(=O)CCl)cc1
[13]
  AC50: 40.1 µM (active)
[11]
  outcome: inactive

## CC(C)CC(C)CC(O)CC(C)C (centres undefined)
[3]
  AC50: 5.13 µM (active)

## CCCCC(CC)(CO)CO
[9]
  outcome: inactive

## CC=Cc1ccc(OCC)c(O)c1
[9]
  outcome: inactive

## CC(=O)C1(C)CC2=C(CCCC2(C)C)CC1C (centres undefined)
[11]
  outcome: inactive

## CC(=O)c1c(C)c([N+](=O)[O-])c(C(C)(C)C)c([N+](=O)[O-])c1C
[6]
  outcome: inactive

## Cc1ccc(C)o1
[6]
  outcome: inactive

## CC1(C)C2=CCCC(C)(C)[C@]23CC[C@H]1C3
[11]
  AC50: 16.4 µM (active)

## c1ccc2[nH]cnc2c1
[3]
  AC50: 7.49 µM (active)
[11]
  outcome: inactive

## CN(C)C(=O)Nc1ccc(Oc2ccc(Cl)cc2)cc1
[11]
  AC50: 25 µM (active)

## CCC(C)=O
[3]
  AC50: 6.96 µM (active)
